In all, about 380,000 compounds went through this assay and about 1,300 (0.34%) were called active. Shown is part of a subset that was picked to be rich in actives. Unmarked numbers belong to inactive results.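 Rule for the calls: active = drop in luminescence signal, shown as inhibition above about 50% in the replicate tests (limit read from the data, passing the limit was not always enough); inconclusive = probably only some replicates passing the limit; inactive = the rest.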
These compounds were tested on Drosophila bursicon receptor LGR2 (rickets) (assay: inhibitors of bursicon-induced LGR2 CRE-luciferase signal, primary screen, cell-based, HEK293, CRE-luciferase reporter, bursicon stimulation (AID 720647;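 note: agonist challenge used bursicon conditioned medium at about half maximal strength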)). Conditions: bursicon-stimulated, 4 h, at 9.99 µM, active compounds read high.

Row | SMILES | inhibition
1 | CC(=O)Nc1cccc(C(=O)OCC(=O)c2ccc3c(c2)OCO3)c1 | 63.3% (active)
2 | CCNC(=O)C[C@@H]1CC[C@H]2[C@@H](COC[C@@H](O)CN2C(=O)c2cc(Cl)cc(Cl)c2)O1 | 11.4%
3 | CCCN1[C@@H]2c3ccc(C4=CCCC4)c(=O)n3C[C@@H]2[C@@H](CO)[C@@H]1C(=O)NCc1ccccn1 | -8.46%
4 | Cc1cccc(-n2ncc(Cl)c(Cl)c2=O)c1 | 103% (active)
5 | Cc1ccc(S(=O)(=O)N(C)C[C@@H]2Oc3ncc(-c4cc5ccccc5o4)cc3C(=O)N([C@H](C)CO)C[C@@H]2C)cc1 | 4.4%
6 | CC(C)NC(=O)Nc1ccc2c(c1)CC(=O)N([C@H](C)CO)C[C@@H](C)[C@@H](CN(C)C(=O)Nc1ccc3c(c1)OCO3)O2 | -3.26%
7 | O=C(O)CC(CC(=O)N1CCOCC1)c1ccccc1 (stereo not given) | 7.83%
8 | COc1ccc2c3c(n(C)c2c1)[C@H](CO)NCC31CCN(C(=O)Nc2ccccc2F)CC1 | -4.04%
9 | Cc1c(C(=O)NCCN(C)C)oc2ccc(S(=O)(=O)N3CCCC3)cc12 | -6.68%
10 | COc1ccc(S(=O)(=O)N(C)C[C@H]2OCCCC[C@H](C)Oc3ccc(NC(=O)Nc4ccc5c(c4)OCO5)cc3C(=O)N([C@@H](C)CO)C[C@@H]2C)cc1 | 21.6%
11 | O=C1c2ccccc2C(Nc2ccc3c(c2)OCCO3)N1Cc1ccco1 (stereo not given) | 0.038%
12 | C[C@H]1CN([C@@H](C)CO)C(=O)c2cc(C3=CCCCC3)cnc2O[C@@H]1CN(C)C(=O)c1ccc(F)cc1 | 2.17%
13 | CCc1nc2cccnc2n1-c1ccc(C(=O)O)cc1 | -11.5%
14 | CCCC(=O)N1CCC2(CC1)CN(C(=O)C1CCCCC1)[C@@H](CO)c1[nH]c3cc(OC)ccc3c12 | -2.6%
15 | O=C(NCc1ccc2c(c1)OCO2)c1sccc1Br | -10.3%
16 | Cc1ccc(N2CCN(c3ccc([N+](=O)[O-])cn3)CC2)c(C)c1 | 4.63%
17 | O=C(CNCc1ccc(Cl)cc1)Nc1cccc(C(=O)O)c1 | 22.7%
18 | CCOc1ccc(NCCC(=O)c2ccc3c(c2)OCO3)cc1 | -15.9%
19 | Cc1ccnc(N2C(=O)c3ccccc3C2Nc2ccc3c(c2)OCCO3)c1 (stereo not given) | 66.5% (active)
20 | Cc1noc(C)c1NC(=O)Nc1ccc2c(c1)C(=O)N([C@@H](C)CO)C[C@@H](C)[C@H](CN(C)C(=O)NC(C)C)O2 | 9.15%
21 | CC(=O)Nc1ccc(-c2csc(NC(=O)Nc3ccccc3)n2)cc1 | 94.1% (active)
22 | CS(=O)(=O)N1[C@H](C#N)[C@H](c2ccc(C#CC3CCCC3)cc2)[C@H]1CO | -37.6%
23 | O=C(C[C@H]1C[C@@H]2c3cc(NC(=O)CC4CC4)ccc3O[C@@H]2[C@H](CO)O1)NCc1cccnc1 | 2.45%
24 | COC(=O)c1cc(NC2c3ccccc3C(=O)N2c2ccc(Cl)cn2)cc(C(=O)OC)c1 (stereo not given) | -4.93%
25 | CC(C)NC(=O)N(C)C[C@@H]1OCCCC[C@@H](C)Oc2ccc(NC(=O)CCCN(C)C)cc2C(=O)N([C@@H](C)CO)C[C@@H]1C | 0.91%

Row | SMILES | inhibition
26 | N#C[C@@H]1[C@H](c2ccc(C#CC3CCCCC3)cc2)[C@@H](CO)N1S(=O)(=O)c1ccccc1 | 61.9% (active)
27 | COc1ccc2c(c1)c(=Cc1ccc(N(C)C)cc1)c1cc(-c3ccccc3)[n+](C)n12 | 102% (active)
28 | Cc1ccc(C(=O)N/C(=C/c2ccc(-c3cccc([N+](=O)[O-])c3)o2)C(=O)NCCCN(C)C)cc1 | 77.8% (active)
29 | C[C@@H]1CN([C@@H](C)CO)C(=O)c2cc(-c3ccc(F)cc3)cnc2O[C@H]1CN(C)C(=O)c1ccncc1 | 1.63%
30 | CCCNC(=O)N1[C@H](C#N)[C@@H](c2ccccc2C2=CCCCC2)[C@@H]1CO | 8.2%
31 | O=C1COc2ccc(C(=O)COC(=O)c3ccccc3Cl)cc2N1 | -31.2%
32 | c1c2c(cc3sc(N4CCCCC4)nc13)OCCO2 | 85.3% (active)
33 | CC12CCC(=O)C=C1CCC1C2C(O)CC2(C)C1CCC2(O)C(O)CO (stereo not given) | -20.1%
34 | CN(C)C(=O)c1cccc(-c2cnc3sc(NCc4ccc5c(c4)OCO5)nn23)c1 | 51.6% (active)
35 | COc1ccc(-c2cn(CC[C@@H]3CC[C@@H](NC(=O)CCN4CCCCC4)[C@@H](CO)O3)nn2)cc1 | -11.8%
36 | O=C(NCc1ccco1)/C(=C\c1cccc([N+](=O)[O-])c1)NC(=O)c1ccco1 | 21.6%
37 | N#C[C@H]1[C@H](c2ccc(C#Cc3ccc(F)cc3)cc2)[C@@H](CO)N1C(=O)C1CCCC1 | 16.6%
38 | Cc1noc(C)c1S(=O)(=O)N(C)C[C@@H]1OCCCC[C@@H](C)Oc2ccc(NC(=O)c3ccccc3)cc2C(=O)N([C@@H](C)CO)C[C@@H]1C | 12.5%
39 | N[C@@H](Cc1ccccc1)C(=O)N1CCOCC1 | -3.78%
40 | C[C@@H]1CN([C@@H](C)CO)C(=O)c2cc(C3=CCCC3)cnc2O[C@H]1CN(C)C(=O)c1ccccn1 | -11.6%
41 | Cc1ccc(-c2cnc3c(c2)C(=O)N([C@H](C)CO)C[C@H](C)[C@@H](CN(C)S(C)(=O)=O)O3)cc1 | 14.4%
42 | COc1ccc(CC(=O)NCc2nnc(SCC(=O)Nc3ncc(C)s3)n2C)cc1 | 8.94%
43 | N#C[C@@H]1[C@H](c2ccc(C#Cc3cccc(F)c3)cc2)[C@@H](CO)N1C(=O)C1CCCC1 | 82.4% (active)
44 | C[C@H](CO)N1C[C@H](C)[C@H](CN(C)C(=O)Nc2ccc(F)cc2)Oc2ccc(NC(=O)Cc3cn(C)c4ccccc34)cc2CC1=O | 10.8%
45 | O=C(Nc1ccc2c(c1)[C@H]1C[C@@H](CC(=O)N3CCc4ccccc4C3)O[C@H](CO)[C@H]1O2)Nc1ccccc1F | 12.8%
46 | CC=Cc1ccc2n(c1=O)C[C@H]1[C@H](CO)[C@@H](C(=O)NC3CCCC3)N(Cc3cccnc3)[C@@H]21 (mixture of isomers) | 5.27%
47 | COc1ccc(-c2csc(Nc3ccccn3)n2)cc1 | 78.5% (active)
48 | Cc1nc(N2[C@H](CO)[C@H](c3ccccc3)[C@H]2CNCC2CCCCC2)sc1C | -6.28%
49 | C[C@H]1CN([C@@H](C)CO)S(=O)(=O)c2ccc(C#Cc3cccc(F)c3)cc2O[C@@H]1CN(C)S(=O)(=O)c1cn(C)cn1 | 16.7%
50 | O=C(C[C@@H]1CC[C@H](NC(=O)C2CCOCC2)[C@@H](CO)O1)Nc1ccccc1 | -3.27%

Source: PubChem BioAssay AID720647 (Broad Institute, 2013)
